Source: PubChem BioAssay (Tox21)
Results filed as inconclusive are left out. The source made the active and inactive calls. The call rests on the fitted dose curve; in most records, active means well fitted inhibition curve with a large enough effect in the repeat runs; inconclusive means weak or mixed curves; inactive means flat fitted curve, though single readings scatter.

Test: qHTS assay to identify small molecule HDAC inhibitors (AID 1259364); further: nearly all actives have a fitted effect of over 45% in size; on activity change, negative = inhibition: top concentration of the series differs between compounds
Conditions: HCT-116 HDAC-Glo I/II luminescence, 2 h; series mostly up to 92.4 µM; activity change, negative = inhibition: at the top concentration
Description: U.S. Tox21 Program National Center for Advancing Translational Sciences [NCATS] NIH Chemical Genomics Center [NCGC] U.S. Environmental Protection Agency [EPA] National Institutes of Environmental Health Sciences [NIEHS] National Toxicology Program [NTP] U.S. Food and Drug Administration [FDA] Tox21 Assay Overview: Histone deacetylases (HDACs) are a group of epigenetic enzymes that regulate gene expression by histone deacetylation. HDACs are capable of introducing epigenetic modifications and such aberrations contribute to the onset and progression of several human diseases, thus making HDACs a popular therapeutic target. For identifying endogenous class I/II HDAC inhibitors a homogenous, luminogenic HDAC I/II cell based assay was used to measure the relative activity of class I and II HDACs from cells. Wild type HCT-116 cells were used to screen Tox21 libraries for identifying class I/II HDAC inhibitors.
Tox21 Assay Protocol Summary: HCT-116 cells were dispensed at 1,500 per well in 5uL of culture medium into white solid bottom 1536-well plates (Greiner Bio-One, Monroe, NC) using a Multidrop Combi (Thermo Scientific, Waltham, MA) dispenser. The assay plates were incubated at 37 C and 5% CO2 for an overnight, and then 23nL of compounds dissolved in DMSO and positive control were transferred using a Pintool station (Wako, San Diego, CA). The assay plates were incubated at 37C and 5% CO2 for 2hr. After compound treatment, 4uL of HDAC-Glo reagent (Promega Corporation, Madison, WI) was added to each well of the assay plates using Flying Reagent Dispenser (FRD, Aurora Discovery, San Diego, CA) and incubated the assay plates at room temperature for 30min. The luminescence signal was quantified using a ViewLux plate reader (Perkin Elmer, Shelton, CT).
On the % scale 0 is the no-effect control and ±100 the full control effect; potency means the concentration at half of the fitted maximal effect.

| Compound | activity change, negative = inhibition | Potency |
| --- | --- | --- |
| CC(=O)CC(C)(C)C1CCCCC1 | 4.27% (inactive) |  |
| COC(=O)c1ccc(C)cc1C1=NC(C)(C(C)C)C(=O)N1 (stereo not given) | 2.3% (inactive) |  |
| COC(C)(C)CCCC(C)CC=O (stereo not given) | 0.676% (inactive) |  |
| CC/C=C\CC/C=C/C(OCC)OCC | 0.759% (inactive) |  |
| NC(=O)c1cn(Cc2c(F)cccc2F)nn1 | -5.36% [at 42.5 µM] (inactive) |  |
| N=C(N)c1ccc2cc(OC(=O)c3ccc(N=C(N)N)cc3)ccc2c1 |  | 59.6 nM (active) |
| CCCCCCCCCCCCCC=O | -0.0684% [at 8.39 µM] (inactive) |  |
| CCCCCCOC(=O)CCCCC(=O)OCCCCCC | 0.226% (inactive) |  |
| C=C[Si](OC(=C)C)(OC(=C)C)OC(=C)C | 1.68% (inactive) |  |
| O=C1CCCCCCCCCCCN1 |  | inactive |
| CCN(CC)CCOCCOC(=O)C1(c2ccccc2)CCCC1 | 17.6% [at 42.5 µM] (inactive) |  |
| NC(=O)COCCN1CCN(C(c2ccccc2)c2ccc(Cl)cc2)CC1 (stereo not given) | -0.272% [at 42.5 µM] (inactive) |  |
| C/C=C(\C)C#N | 1.25% (inactive) |  |
| CC(C)NCC(O)c1ccc(NS(C)(=O)=O)cc1 (stereo not given) | 5.96% (inactive) |  |
| CC(C)(C)c1nnc(NS(=O)(=O)c2ccccc2)s1 | -12.8% [at 42.5 µM] (inactive) |  |
| O=C(O)CCCl | -19.9% (inactive) |  |
| CC(C)OC(=O)c1ccccc1 | -1.89% (inactive) |  |
| CO[C@]12C[C@@H](COC(=O)c3cncc(Br)c3)CN(C)[C@@H]1Cc1cn(C)c3cccc2c13 | -3.13% [at 42.5 µM] (inactive) |  |
| O=c1cc(CO)occ1O | 0.0073% [at 42.5 µM] (inactive) |  |
| CN1CCN(c2cc3c(cc2F)c(=O)c(C(=O)O)cn3-c2ccc(F)cc2)CC1 | 2.4% [at 42.5 µM] (inactive) |  |

| Compound | activity change, negative = inhibition | Potency |
| --- | --- | --- |
| c1cnc(N2CCN(Cc3ccc4c(c3)OCO4)CC2)nc1 | -0.331% [at 42.5 µM] (inactive) |  |
| O=Cc1cccc([N+](=O)[O-])c1 | -1.46% (inactive) |  |
| COc1c(N2C[C@@H]3CCCN[C@@H]3C2)c(F)cc2c(=O)c(C(=O)O)cn(C3CC3)c12 | 13.1% [at 42.5 µM] (inactive) |  |
| CCCCCCCCCCCCN(CCCCCCCCCCCC)CCCCCCCCCCCC | 6.85% (inactive) |  |
| c1ccc(CC2=NCCN2)cc1 | -1.88% [at 42.5 µM] (inactive) |  |
| NS(=O)(=O)c1ccc(C(=O)O)cc1 | -2.61% [at 42.5 µM] (inactive) |  |
| NS(=O)(=O)c1cc(C(=O)O)cc(N2CCCC2)c1Oc1ccccc1 | -0.763% [at 42.5 µM] (inactive) |  |
| CCCCC(CC)COC(=O)c1ccccc1O (stereo not given) | -3.56% [at 42.5 µM] (inactive) |  |
| C=COCC1CCC(CO)CC1 (stereo not given) | 4.33% (inactive) |  |
| Nc1ccc(S(=O)(=O)Nc2ccnn2-c2ccccc2)cc1 | -2.22% [at 19 µM] (inactive) |  |
| C[C@](N)(Cc1ccc(O)cc1)C(=O)O | -0.294% [at 8.39 µM] (inactive) |  |
| NCCCNCCSP(=O)(O)O | -1.97% [at 8.39 µM] (inactive) |  |
| C1OCOCO1 | -0.772% (inactive) |  |
| Nc1ccccc1S(=O)(=O)O | -8.25% (inactive) |  |
| CC(=O)OC/C=C(\C)CC/C=C(\C)CCC=C(C)C |  | inactive |
| CC(C)(O)C(=O)c1ccccc1 | -3.29% (inactive) |  |
| CO[Si](CCCOCC1CO1)(OC)OC (stereo not given) |  | inactive |
| CC1(C)CO[C@@H](CC(=O)O)CN1 | -0.995% [at 42.5 µM] (inactive) |  |
| CN1CC(=O)NC1=N | -1.13% [at 42.5 µM] (inactive) |  |
| C=CCS(=O)(=O)O | 10.1% (inactive) |  |
